Screening results from PubChem BioAssay.
HT1080NT lethal = kills 2HG-producing HT-1080-NT fibrosarcoma cells | HT-1080-NT fibrosarcoma viability, CellTiter-Glo ATP luminescence, 48 h | Potency, µM (series often up to 46.1 µM), inactives show top-dose activity, negative = less viability, hits mostly cytotoxic | 360,000 compounds, 1.6% hits | AID 686970;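 further: NT is the 2HG producing partner of a matched IDH1 knockdown line; 0% = DMSO-treated cells and -100% = media-only wells without cells; nearly all actives have a fitted effect of over 55% in size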
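HT-1080-NT fibrosarcoma cells (2HG-overproducing), 750 cells/well in RPMI with 5% FBS, dosed after 2 h and incubated 48 h at 37C. CellTiter-Glo luminescence normalized to DMSO and no-cell wells; concentration-response curves fitted and classed.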
HT1080 IDH1KD tx = kills HT-1080 cells with IDH1 knockdown. 360,000 compounds, 2% hits. Potency, µM (series often up to 46.1 µM), without a hit: at the top dose activity, negative = toxicity, most hits filed as cytotoxic. HT-1080 IDH1 knockdown viability, ATP luminescence, 48 h;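 further: 0% = DMSO wells and -100% = cell-free medium wells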
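% activity derives from luminescence (CellTiter-Glo), normalised to DMSO and no-cell wells. HT-1080-IDH1KD cells, 750/well, had 48 h compound exposure at 37 °C.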
KB-3-1 cytotox = KB-3-1 parental cell cytotoxicity. Potency, µM (series often up to 46.1 µM), usual class: cytotoxic. 400,000 compounds, 1.4% hits. KB-3-1 viability, CellTiter-Glo ATP luminescence, 72 h; further: nearly all actives have a fitted effect of over 60% in size
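Cells are dispensed, compounds pinned in, plates held at 37 °C for 72 h, then CellTiter-Glo is added and luminescence read after 10 minutes. Cell line: parental KB-3-1 in phenol-red-free DMEM, 10% FBS.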
DT40 TDP1 no CPT = qHTS for Inhibitors of human tyrosyl-DNA phosphodiesterase 1 (TDP1): qHTS in cells in absence of CPT | 420,000 compounds, 15% hits | Potency, µM (top dose mostly 46.2 µM), inactives show at the top dose activity change, negative = growth inhibition, usual class: inhibitors | DT40 Tdp1-/- hTDP1 cells, no CPT, ATP luminescence, 48 h | AID 686978, 2013; further: nearly all actives have a fitted effect of over 55% in size
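Growth kinetics read by CellTiter-Glo luminescence after ≥48 hr at 37 °C. Cells: DT40 Tdp1-/- stably carrying human TDP1, 400 per well, compound exposure in the absence of CPT (DMSO vehicle).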
DT40 TDP1 CPT = DT40-hTDP1 cell growth loss with CPT | chicken DT40 Tdp1-/-;hTDP1 cells + 20 nM CPT, ATP luminescence, 48 h | Potency, µM (highest dose often 46.2 µM), for inactives: at the highest dose activity change, negative = growth inhibition, hits mostly inhibitors | 420,000 compounds, 12% hits | AID 686979; further: nearly all actives have a fitted effect of over 55% in size
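Chicken DT40 Tdp1-/- cells complemented with human TDP1, 400 cells/well, exposed to compounds plus 20 nM camptothecin for at least 48 h at 37 C; viability read as ATP content by CellTiter-Glo luminescence.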
KB-V1 cytotox = kills drug-selected multidrug resistant KB-V1 cells; Potency, µM (highest dose often 46.1 µM), most hits filed as cytotoxic; KB-V1 MDR cells viability, CellTiter-Glo, 72 h; AID 1347076; 400,000 compounds, 3.4% hits; further: nearly all actives have a fitted effect of over 60% in size
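Cells of the MDR subline KB-V1 are plated, dosed with compound at multiple concentrations, and incubated 72 h at 37 degrees C; CellTiter-Glo is then added and luminescence read after 10 min.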
An asterisk follows results filed as active; i = inactive; ? = inconclusive; · = no result given. Hits are enriched below; roughly 19% of the tested compounds scored in any of these assays. The call rests on the fitted dose curve; in most records, active means well fitted curve in the direction sought with a large enough effect; inconclusive means small, poorly fitted or top-dose-only effect, or another doubt; inactive means no such curve, though single readings can be large; an effect the other way counts as inactive or inconclusive. Unless noted, on the % scale 0 is the no-effect control and ±100 the full control effect; potency means the concentration at half of the fitted maximal effect.

SMILES	HT1080NT lethal	HT1080 IDH1KD tx	KB-3-1 cytotox	DT40 TDP1 no CPT	DT40 TDP1 CPT	KB-V1 cytotox
CC(=O)c1cn(CC(=O)Nc2c(C)cccc2C)c2ccccc12	-7.2%	?	?	8.2µM*	10.3µM*	i
CC(=O)Nc1ccc(NC(=O)C(C)OC(=O)c2ccc(S(=O)(=O)N3CCCCC3)cc2)cc1 (configuration not stated)	23.1µM*	?	i	?	2.2%	i
Cc1csc(=O)n1CC(=O)OCC(=O)Nc1ccc(C(N)=O)cc1	-0.1%	-1.5%	i	6.51µM*	-7.0%	i
COc1ccc(CNC(=O)C2CCN(C(=O)c3csc(Nc4ccc(C)cc4)n3)CC2)cc1	-14.2%	-20.3%	i	?	?	?
COc1ccc(S(=O)(=O)NCC2CCC(C(=O)O)CC2)cc1 (configuration not stated)	16.9%	5.9%	i	7.9%	4.7%	i
COCCn1c(=O)c(-c2cccc(C#N)c2)nc2cnc(N3CCOCC3)nc21	·	·	·	-1.0%	-24.7%	·
O=C(O)C1CCN(c2ncc(-c3ccc4c(c3)OCCCO4)s2)CC1	·	·	i	·	·	i
COc1ccc(NC2CCCN(C(=O)CSc3ccccc3)C2)cc1OC (configuration not stated)	-2.1%	-6.9%	·	-35.5%	?	·
FC(F)(F)c1cccc(-c2cc3nc(NC4CCCCC4)ccn3n2)c1	?	?	?	?	20.6µM*	i
O=C(NCC(c1ccco1)N1CCN(c2ccccc2)CC1)C(=O)NC1CC1 (configuration not stated)	3.7%	2.6%	?	1.8%	-0.3%	?
S=C(NCCCN(Cc1ccc(Cl)cc1)c1ccc(Br)cn1)NCc1ccc2nc[nH]c2c1	·	·	i	?	?	i
CC1=C(C(=O)N(C)C)CC(CC(=O)NC(c2ccccc2)c2ccccc2)C(=O)N1Cc1ccc(F)cc1 (configuration not stated)	2.2%	5.6%	i	18.4µM*	?	i
OCCNc1c2ccccc2nc2c(F)c(F)c(F)c(F)c12	?	4.61µM*	i	2.31µM*	2.06µM*	?
O=C(Nc1ccc2c(c1)OCO2)c1cnc(Cl)c(Cl)c1	2.6%	-11.0%	i	?	?	i
CCN1C(=O)CC(NC2CCN(C(=O)c3ccc(F)cc3)CC2)C1=O (configuration not stated)	4.6%	7.9%	i	6.3%	9.4%	i
COc1ccc(CC2(CO)CCN(Cc3cccn3-c3ccccn3)CC2)cc1	-0.1%	-10.7%	i	-26.5%	-18.1%	i
O=[N+]([O-])c1ccc(-c2nnc(CNC3CCCC3)o2)cc1	9.0%	7.9%	i	?	8.3%	i
CC(=O)NC1C(=O)N(CC(C)C)c2ccccc21 (configuration not stated)	3.6%	-0.5%	i	2.2%	-0.5%	i
COc1ccc(-c2ncccc2OC(=O)C23CC4CC(CC(C4)C2)C3)cc1	-0.3%	-7.3%	i	23.1µM*	18.4µM*	i
CC(C)(C)c1cc(NCCCn2ccnc2)n2ncc(-c3ccc(Cl)cc3)c2n1	10µM*	10µM*	i	18.4µM*	?	?
COc1ccc(CN(C)CC(=O)Nc2cc(OC)c([N+](=O)[O-])cc2C)c(OC)c1	-18.1%	-20.4%	i	14.6µM*	13µM*	?
CO[C@@H]1CN(C)C(=O)c2ccc(NC(=O)C3CCCC3)cc2OC[C@@H](C)N(Cc2ccc(F)cc2)C[C@H]1C	-18.8%	-21.5%	?	?	?	23.1µM*
C[C@H]1CN([C@@H](C)CO)S(=O)(=O)c2ccc(Br)cc2O[C@H]1CN(C)Cc1ccccc1	18.0%	7.1%	i	?	?	i
COc1ccc(NC2=CC(c3ccc(OC)cc3)N(c3ccc(OC)cc3)C2=O)cc1 (configuration not stated)	-12.8%	-12.7%	i	-27.4%	-22.0%	i
CCOC(=O)CSc1nc2sc3c(c2c(=O)n1-c1ccccc1)CC(C(C)C)OC3 (configuration not stated)	·	·	i	?	?	?
SMILES	HT1080NT lethal	HT1080 IDH1KD tx	KB-3-1 cytotox	DT40 TDP1 no CPT	DT40 TDP1 CPT	KB-V1 cytotox
COc1cc(C(=O)N(C)CC2CCN(CCc3cccc(C(F)(F)F)c3)CC2)ccc1C	?	?	?	?	?	i
CC(=O)C1=CCC(c2ccc(Cl)cc2)N(S(=O)(=O)c2ccc(C)cc2)C1 (configuration not stated)	-29.1%	-25.8%	i	16.4µM*	?	?
COC(=O)C1=C(C)NC(C)=C(C(=O)OC)C1c1cc2ccc(C)cc2[nH]c1=O	-26.6%	?	?	?	-25.0%	i
Cc1ccccc1-c1noc(-c2ccc(NC3CCCC3)c([N+](=O)[O-])c2)n1	·	·	i	-18.6%	-11.7%	?
COc1ccc(C(=S)N2CCCC2)cc1OC	8.3%	7.2%	i	-4.4%	2.0%	i
Cc1nnsc1C(=O)NC(C)c1ccccc1 (configuration not stated)	0.2%	9.5%	i	-4.0%	?	i
Cc1cc(C)cc(N(CCC#N)C(=O)CSC2=Nc3ccccc3C3CC=NN23)c1 (configuration not stated)	-27.5%	?	i	?	20.6µM*	?
CCOc1ccc(S(=O)(=O)/N=C(/Nc2ccc(C(C)=O)cc2)c2ccccc2)cc1	?	-18.5%	i	13µM*	23.1µM*	i
COC(=O)c1ccc(OCC(O)Cn2nnc3ccccc32)cc1 (configuration not stated)	-2.6%	-2.5%	i	?	-8.3%	23.1µM*
CC(C)(C)OC(=O)N1CCCC(C(=O)Nc2cccc(C(=O)NCCCCc3ccccc3)c2)C1 (configuration not stated)	-2.6%	-14.2%	i	?	?	?
CCOC(=O)c1c(-c2ccc(OC)cc2)csc1NC(=O)CNCc1ccco1	4.1%	5.4%	i	?	?	10.3µM*
COc1ccc(C(=O)N2N=C(c3cccc(OC)c3)CC2(O)C(F)(F)F)cc1 (configuration not stated)	23.9%	-1.9%	i	23.1µM*	?	?
COc1ccc(S(=O)(=O)Nc2cccc3c2O[C@H](CN(C)CC2CCCCC2)[C@@H](C)CN([C@H](C)CO)C3=O)cc1	7.4%	6.7%	i	2.0%	-5.3%	i
COc1cc(-c2cc3nc(NC4CCCCC4)ccn3n2)cc(OC)c1OC	18.4µM*	16.4µM*	i	10.3µM*	16.4µM*	?
COc1cc(NC(=O)c2cc(-c3ccccc3)nc3c2cnn3C(C)C)cc(OC)c1OC	0.3%	0.2%	?	5.8µM*	13µM*	?
CC(C)(C)NC(=O)Nc1ccc(Cn2cc(C(F)(F)F)ccc2=O)cc1	0.3%	1.7%	i	?	20.6µM*	i
